GLP1R cytotox: cytotoxic in the GLP-1 receptor inverse agonist counter-screen. 0.13% of 410,000 active. Potency, µM (titrated, usually from 38.3 µM), inactives show at the highest dose activity change, negative = inhibition, most hits filed as inhibitors. HEK293 cAMP-luciferase reporter cells, luminescence, 24 h;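 note: loss of luciferase light is scored as toxicity; % is set by controls: 0 for no effect and ±100 for the full control effect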
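Luminescence readout: signal drop marks cytotoxicity. Plated cells grew 12 h at 37 °C, 5% CO2, received 23 nL compound for 24 h, then got luciferase reagent, read after 12 min at RT.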
RORg inh: blocks mouse ROR gamma transcriptional activity. Drosophila S2 Gal4-RORgamma UAS-luciferase reporter, 20 h. Potency, µM (doses to about 53.6 µM), for the others: top-dose activity change, negative = inhibition, usual class: inhibitors. P51450. 5.4% of 310,000 active; note: % is set by controls: 0 for no effect and ±100 for the full control effect; nearly all actives have a fitted effect of over 60% in size
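Compounds are pin-transferred onto Drosophila Schneider cells expressing a copper-inducible Gal4–ROR gamma transactivation domain fusion. After 1 hr, copper sulfate is added to 700 uM final; luciferase is read 20 hr later.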
GLP-1R agonist: activates the human GLP-1 receptor. 0.007% of 380,000 active. P43220. Potency, µM (top dose mostly 45.6 µM), without a hit: top-dose activation, usual class: activators. HEK293 GLP-1R CRE-luciferase, luminescence, 4-6 h; cells express a hypersensitive GLP-1R form; note: % of control where 0% means no effect
Target sequence (P43220 whole entry, looked up): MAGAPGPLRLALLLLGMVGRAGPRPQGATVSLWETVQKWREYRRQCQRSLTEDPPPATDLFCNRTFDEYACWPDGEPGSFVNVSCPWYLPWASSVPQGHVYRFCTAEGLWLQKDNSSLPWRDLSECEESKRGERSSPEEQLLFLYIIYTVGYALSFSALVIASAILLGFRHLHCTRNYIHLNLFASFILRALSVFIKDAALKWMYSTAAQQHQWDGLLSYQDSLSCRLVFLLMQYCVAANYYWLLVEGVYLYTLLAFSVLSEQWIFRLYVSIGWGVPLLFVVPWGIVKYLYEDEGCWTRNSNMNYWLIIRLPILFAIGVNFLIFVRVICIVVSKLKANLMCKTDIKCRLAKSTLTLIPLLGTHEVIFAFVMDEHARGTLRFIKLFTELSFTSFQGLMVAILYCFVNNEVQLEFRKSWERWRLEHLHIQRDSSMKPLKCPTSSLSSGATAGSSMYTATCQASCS
VP16 counter: Gal4-VP16 reporter inhibition counter-screen | AID 2546 | Potency, µM (series often up to 53.6 µM), for inactives: at the top dose activity, negative = inhibition, most hits filed as inhibitors | Drosophila S2 Gal4-VP16 UAS-luciferase, luminescence, 20 h | 3.5% of 310,000 active;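 note: Gal4-VP16 expression switched on by copper sulfate through the metallothionein promoter; % is set by controls: 0 for no effect and ±100 for the full control effect; nearly all actives have a fitted effect of over 50% in size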
GLP1R inv ag: GLP-1 receptor (human) inverse agonism. P43220. HEK293 GLP-1R CRE-luciferase, luminescence, 24 h; GLP-1R form is constitutively active. Potency, µM (highest dose often 38.3 µM), inactives show at the top dose activity change, negative = inhibition, hits mostly inhibitors. 1.6% of 410,000 active; note: % is set by controls: 0 for no effect and ±100 for the full control effect; nearly all actives have a fitted effect of over 55% in size
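Cells are plated, allowed 12 hours at 37 deg C, then treated with compounds for 24 hr before luciferase detection reagent is added and luminescence is read after 12 min at room temperature. The HEK293 line carries constitutively active GLP-1R with a cAMP-responsive reporter.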
* marks the source's active call; other numbers are inactive results; u = inconclusive; x = no result given; ! = a repeat was not active; [ ] = remark or other dose. This is a sample that favours compounds with a hit; in the whole collection about 5.9% have one here. Calls come from the whole dose curve; as a rule, active = well fitted curve in the direction sought with a large enough effect; inconclusive = small, poorly fitted or top-dose-only effect, or another doubt; inactive = no such curve, though single readings can be large; an effect the other way counts as inactive or inconclusive. Potency is the fitted concentration of half-maximal effect.

SMILES | GLP1R cytotox | RORg inh | GLP-1R agonist | VP16 counter | GLP1R inv ag
Cc1ccc(F)cc1CNC(=O)c1cc(COc2ccc3ncccc3c2)on1 | -13% | u | 14% | 11µM* | u
COc1ccc(CNC(=S)N/N=C/c2ccncc2)cc1 | -23% | u | 12% | u | 2%
O=C(NC(=S)Nc1ccc(N2CCOCC2)cc1)c1cccs1 | -1% | 2.8µM* | 23% | u | 4%
O=C(NC(=S)N(Cc1ccccc1)Cc1ccccc1)c1ccccc1F | -15% | 0.25µM* | 7% | 0.71µM* | u
O=C(Nc1ccc2ccccc2c1)c1cnccn1 | -1% | 20% | 5% | -5% | -28%
CCn1c(=O)c(C(=O)NNC(=O)c2ccccc2Cl)c(O)c2ccccc21 | -2% | 7.9µM* | 10% | u | -10%
Cc1ccc(NC(=S)NC(=O)C2CCCC2)cc1C | u | 3.5µM* | 7% | 4.5µM* | u
CN(C)c1ncc2nc(-c3ccc(F)cc3)c(=O)n(C)c2n1 | x | -16% | x | u | x
O=C(NC1CCCC1)C(c1ccccc1F)N(C(=O)Cc1cccs1)c1ccc2c(c1)OCCO2 (centres undefined) | 5% | 21% | 4% | 3% | 10µM*
COc1ccc(-c2cc(-c3n[nH]c(=S)n3-c3ccccc3OC)[nH]n2)cc1 | 0% | u | 18% | u | 83%
O=C(Nc1cnn(Cc2ccc(F)cc2)c1)C(c1ccccc1)c1ccccc1 | -13% | 34% | 0% | -1% | 4.5µM*
Cc1ccccc1N1CCN(C(=O)c2cc(-c3ccccc3)nc3c2cnn3C(C)C)CC1 | 5% | x | -3% | x | 5%
COc1cccc(/C=N/Nc2nc(Nc3ccc([N+](=O)[O-])cc3)nc(N3CCCC3)n2)c1O | u | 4.5µM* | -2% | -14% | 2.8µM*
Cc1nc2sc(C(N)=O)c(N)c2c2c1CCCC2 | 17% | 5.6µM* | -6% | 5% | 1.1µM*
CC(C)Oc1ccc(CCC(=O)N/N=C/c2ccncc2)cc1 | 8% | 20µM* | 8% | -6% | -16%
Cc1cccc(C2=NN(c3ccccc3)[C@H](CO)[C@H]2c2ccc(Cl)cc2)c1 | 193% | 33% | -4% | 40µM* | 10µM*
OCC1(Cc2ccc(Cl)cc2)CCN(Cc2ccc(F)c(F)c2)CC1 | -25% | -8% | -4% | -6% | 7.9µM*
O[C@@H]1CN(CC2CCCCC2)[C@@H](c2ccccc2)C[C@H]1n1cc(-c2ccc(F)cc2)nn1 | u | x | -1% | x | 4µM*
COc1cc2c(cc1OC)C(c1c[nH]c3ccccc13)NCC2 (centres undefined) | x | 10% | x | -7% | x
CCOC(=O)c1c(CSc2ccc(CC)cc2)oc2ccc(O)c(CN(C)C)c12 | u | u | 18% | u | 2.5µM*
O=C(Nc1ccc(/C=C/c2nc3ccccc3o2)cc1)c1cccc(C(F)(F)F)c1 | 8% | u | -1% | -16% | 3.2µM*
C=CCN(CC=C)C(=S)NC(=O)c1ccc(OC)cc1 | 0.63µM* | 0.89µM* | 1% | 2.2µM* | u
Cc1ccc(C)c(Nc2cc(C)nc3ccccc23)c1 | u | x | -6% | x | 7.1µM*
CC[C@H](C)[C@@H](NC(=O)O[C@@H]1Cc2cc(OC)ccc2O[C@H]1c1cccc(OC)c1)C(=O)OC | x | -1% | x | 4% | x
COc1ccc(S(=O)(=O)Nc2cc(Cl)ccc2OC)cc1 | -26% | 26% | -2% | -1% | 1.4µM*
SMILES | GLP1R cytotox | RORg inh | GLP-1R agonist | VP16 counter | GLP1R inv ag
CC(/C=C1\SC(=S)N(CCC(=O)Nc2ccccc2O)C1=O)=C\c1ccccc1 | -4% | 13% | -13% | -1% | 5.6µM*
COc1ccc(C2NC(c3ccc(OC)cc3)C(C)C(=O)C2C)cc1 (centres undefined) | 23% | 6% | 14% | 7% | u
C=CCOC(=O)C(C(=O)CC)C(NC(=O)OC)c1ccc(F)cc1 (centres undefined) | x | 10%[10 µM] | x | -7%[10 µM] | x
CN(C)CCCNc1ncnc2scc(-c3ccccc3)c12 | 0% | 0% | -4% | -14% | 11µM*
CCN(c1ccccc1)S(=O)(=O)c1cc(C(=O)NCC(c2ccco2)N2CCCCC2)ccc1C (centres undefined) | u | x | -20% | x | 8.9µM*
C=Cc1ccc(Cn2nc(-c3ccc(C)c(S(=O)(=O)N(CC)CC)c3)ccc2=O)cc1 | -3% | x | x | x | u
c1ccc2c(c1)OCCc1c-2[nH]c2ccccc12 | -2% | -20% | 19% | -3% | u
Cc1ccc(OCc2ccc(C(=O)Nc3nc4ccccc4n3C)o2)c([N+](=O)[O-])c1 | 2% | 5.6µM* | 3% | 3.2µM* | 3%
COc1ccc(CCNC(=O)c2ccc3c(c2)OCCO3)cc1 | -14% | -8% | 9% | 0% | -8%
CCOc1ccc(NC(=O)CN(C)C(=O)c2ccc(=O)[nH]c2)cc1OCC | -10% | 11µM* | 0% | 15% | 14%
COc1cccc(CNc2cc(C)ccn2)c1O | -10% | 20% | 6% | 0% | 16%
CCN1C(=O)C(CC(=O)NCCc2ccccc2)N(NC(=O)c2ccc(Br)cc2)C1=S (centres undefined) | -9% | x | -2% | x | 10µM*
Cc1cccc(/C=C/c2onc(C)c2S(=O)(=O)N2CCC(C(=O)N3CCC(C)CC3)CC2)c1 | -4% | 12% | 1% | -12% | 2.8µM*!
COc1ccc(NC(=O)c2ccc3oc(=O)c(S(=O)(=O)c4ccc(C)cc4)cc3c2)cc1OC | 23% | x | x | x | 3%
CC(C)COc1ccc(-c2nnc(-c3ccco3)o2)cc1 | 1% | u | 7% | u | -13%
S=c1[nH]ccn1Cc1ccccc1 | -9% | 11µM* | 3% | u | 9%
CN=c1sc2c(n1C)C(=O)c1ccccc1C2=O | u | x | -1% | x | 17%
Cc1ccc(-c2nn(-c3ccccc3)cc2CO)cc1 | 12% | 11% | 9% | -11% | -23%
Cn1cc(Cl)c(C(=O)Nc2nccs2)n1 | 1% | 10% | 4% | 4% | 11%
COc1cccc(CNC(=O)COc2cc(=O)n(C)c3ccccc23)c1 | -6% | x | 1% | x | 8%
CC(C)c1ccc(OCc2cc(=O)n3c4c(sc3n2)CCCC4)cc1 | 1% | x | 0% | x | 13%

High-throughput results deposited in PubChem BioAssay by National Center for Advancing Translational Sciences (NCATS).
